What follows are molecules tested against Nuclear receptor coactivator 1 (Homo sapiens) (UniProt Q15788) (assay: SRC1 coactivator transcriptional activity inhibitors, confirmation, cell-based, luminescence, quadruplicate (AID 588820;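 also: 0% = DMSO wells and 100% = gossypol 36 µM treated wells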)). Details: HEK293 GAL4-SRC1 luciferase reporter, at 3.6 µM, active compounds read high;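 active = mean inhibition above 46.68%, the untreated control wells mean plus 3 SD; inactive = the rest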.
Sequence of Nuclear receptor coactivator 1 (Homo sapiens) (Q15788 whole entry, looked up, the tested form may be a part): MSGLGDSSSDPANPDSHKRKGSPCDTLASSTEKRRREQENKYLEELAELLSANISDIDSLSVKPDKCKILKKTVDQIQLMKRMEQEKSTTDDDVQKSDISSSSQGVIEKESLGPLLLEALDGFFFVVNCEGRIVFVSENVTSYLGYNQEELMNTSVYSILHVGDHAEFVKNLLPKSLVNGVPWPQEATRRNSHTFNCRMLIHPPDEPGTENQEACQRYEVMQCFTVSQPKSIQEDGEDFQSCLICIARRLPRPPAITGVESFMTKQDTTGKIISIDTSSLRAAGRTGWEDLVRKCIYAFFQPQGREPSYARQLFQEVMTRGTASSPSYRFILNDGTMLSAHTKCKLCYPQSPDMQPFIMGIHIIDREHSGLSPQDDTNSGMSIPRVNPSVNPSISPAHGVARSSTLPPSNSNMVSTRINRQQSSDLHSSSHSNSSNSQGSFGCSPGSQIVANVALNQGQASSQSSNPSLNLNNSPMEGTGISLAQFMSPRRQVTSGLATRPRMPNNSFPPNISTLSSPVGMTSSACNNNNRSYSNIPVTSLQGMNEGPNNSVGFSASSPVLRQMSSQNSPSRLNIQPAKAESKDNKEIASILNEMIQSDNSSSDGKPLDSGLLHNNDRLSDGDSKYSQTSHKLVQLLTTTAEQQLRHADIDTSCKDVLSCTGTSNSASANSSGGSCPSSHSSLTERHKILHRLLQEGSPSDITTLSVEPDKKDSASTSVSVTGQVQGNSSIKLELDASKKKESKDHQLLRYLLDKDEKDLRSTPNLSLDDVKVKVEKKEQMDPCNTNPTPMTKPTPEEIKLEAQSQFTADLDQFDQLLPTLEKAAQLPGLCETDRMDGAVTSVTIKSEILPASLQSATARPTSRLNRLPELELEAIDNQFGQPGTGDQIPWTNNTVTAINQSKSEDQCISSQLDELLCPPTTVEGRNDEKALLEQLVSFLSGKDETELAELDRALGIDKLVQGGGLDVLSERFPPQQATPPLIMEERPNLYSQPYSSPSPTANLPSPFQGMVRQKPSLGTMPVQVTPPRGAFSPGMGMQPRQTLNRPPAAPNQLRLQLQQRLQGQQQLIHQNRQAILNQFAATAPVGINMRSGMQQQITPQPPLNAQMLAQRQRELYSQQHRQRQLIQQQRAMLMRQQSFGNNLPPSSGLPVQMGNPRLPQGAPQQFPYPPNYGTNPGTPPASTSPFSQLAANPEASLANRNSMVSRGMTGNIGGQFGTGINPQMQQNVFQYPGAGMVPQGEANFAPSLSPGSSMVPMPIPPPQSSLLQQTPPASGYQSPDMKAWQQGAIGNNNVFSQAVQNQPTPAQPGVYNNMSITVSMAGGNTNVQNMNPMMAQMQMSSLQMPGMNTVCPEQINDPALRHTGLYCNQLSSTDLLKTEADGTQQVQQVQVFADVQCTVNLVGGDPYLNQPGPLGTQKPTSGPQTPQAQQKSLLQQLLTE

inhibition, inactive:
CN1CCN(c2ccc(Cl)cc2NC(=O)CC2OC(=O)c3ccccc32)CC1 (stereo unspecified) -37.2%
CCOC(=O)CSc1cc(-c2ccccc2)nc2ncnn12 17.9%
CC(OC(=O)CSCC(=O)Nc1ccc(Cl)cc1)C(=O)N(C)Cc1ccccc1 (stereo unspecified) -7.38%
Cc1cc(C)nc(/N=C(\N)Nc2ccc(C(C)C)cc2)n1 3.7%
CC1(C)CC(NCc2ccccc2)CCO1 (stereo unspecified) -24.7%
COCCn1c(C)cc(C(=O)CSc2nc3ccccc3s2)c1C -45.7%
O=C(O)CN1C(=O)/C(=C\c2ccccc2OCc2ccc(Cl)cc2Cl)SC1=S 32%
Cc1cc(C)cc(NS(=O)(=O)c2ccc3[nH]c(=O)ccc3c2)c1 -17.7%
CCN1CCN(c2ccc(S(=O)(=O)N3CCCCC3)cc2NC(=O)/C=C/c2cc(OC)ccc2OC)CC1 -0.69%
Cc1cc(C)nc(-n2ncc(C#N)c2N)n1 -18.5%
Cc1sc2ncnc(N3CCC(C(=O)Nc4cc(S(C)(=O)=O)ccc4Cl)CC3)c2c1C 14.9%
O=C(NC1CCCCC1)c1n[nH]c2c1CCCCC2 -44.7%
Cc1cc(OC(C)C(=O)Nc2ccncc2)ccc1Cl (stereo unspecified) -0.51%
Cc1ccc(C2/C(=C(\O)c3ccc4c(c3)OCCO4)C(=O)C(=O)N2Cc2cccnc2)cc1 (stereo unspecified) -15.5%
NS(=O)(=O)c1ccc(CNC(=O)c2cnccn2)cc1 -22.2%
CC1CCN(C(=O)Cn2c3ccc(F)cc3c3nc4n(c(=O)c32)CCCS4)CC1 4.67%

From PubChem BioAssay
